Several values for one entry are separate records, joined by “and”; a condition that tells them apart may be missing. Equal values may be shown once. This is part of a sample that, as a whole, favours compounds with a hit. Of some 83,000 tested, about 20% had one in any assay.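 96-well plates, one dose, 48 hours. Percent growth reported; active if below 10.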 Values without a mark were called inactive. Activity calls are given as the source filed them.
Key:
Assay in all cases: NCI-60 one-dose screen, 48 h (100 = growth as untreated, 0 = no growth, -100 = all killed)
Details in all cases: 10 µM unless noted
NCI-H23 lung = system: NCI-H23 lung
NCI-H226 lung = system: NCI-H226 lung
NCI-H322M lung = system: NCI-H322M lung
HOP-62 NSCLC = system: HOP-62 NSCLC
NCI-H460 lung = system: NCI-H460 lung
HOP-92 NSCLC = system: HOP-92 NSCLC
NCI-H522 lung = system: NCI-H522 lung
A549/ATCC NSCLC = system: A549/ATCC NSCLC
786-0 renal = system: 786-0 renal
COLO 205 colon = system: COLO 205 colon

SMILES	growth (NCI-H23 lung)	growth (NCI-H226 lung)	growth (NCI-H322M lung)	growth (HOP-62 NSCLC)	growth (NCI-H460 lung)	growth (HOP-92 NSCLC)	growth (NCI-H522 lung)	growth (A549/ATCC NSCLC)	growth (786-0 renal)	growth (COLO 205 colon)
COc1cc(C2CC(c3ccc(Cl)cc3)=Nc3c(N)nc(N)nc3N2)ccc1Oc1nc(Nc2ccc(F)cc2)nc(N(C)C)n1 (stereo not given)	76.6%	60.9%	93.8%	74.1%	13.5%	12.6%	38.9%	47.2%	38.2%	55.4%
CC1=C(C(=O)OC(C)C)C(c2ccc(O)cc2)NC(=O)N1 (stereo not given)	101%	105%	106%	99.4%	117%	105%	81.3%	101%	99.5%	114%
O=C(c1ccc(O)cc1)C1[C@H](c2ccc(Cl)cc2)[C@@H](c2ccccc2)NC12C(=O)Nc1ccccc12 (stereo not given in full)	-41.7% (active)	-13.8% (active)	9.03% (active)	-20.1% (active)	-20.5% (active)	-27.8% (active)	-8.98% (active)	14.4%	-43.2% (active)	-82.9% (active)
CC(=O)c1ccc2c(N)c(C(=O)Nc3ccc(C(F)(F)F)cc3)sc2n1	41.7%	59.1%	83.2%	58.6%	72.8%	67.1%	59.8%	78.5%	78.1%	83.4%
N#CCc1nnc(NC(=O)c2ccc(-n3c(=O)[nH]c4ccccc4c3=O)cc2)s1	93%	106%	101%	101%	100%	98.1%	89.3%	105%	106%	105%
CS(=O)(=O)c1ccc(-n2nc(C(=O)NCc3ccccc3)cc2-c2ccc(Cl)cc2)cc1	89.9%	85%	88.1%	106%	71.2%	88.1%	58.7%	70%	71%	107%
CCCn1c(NC(=O)c2cccc(C(N)=O)c2)nc2ccc(CN3CCCCC3)cc21	89.8%	102%	82%	105%	81.9%	84.4%	94.1%	99.8%	12%	97.4%
CCN1C(=O)N(CC)C2NNC(Sc3c(C(=O)O)c4ccccc4n(CCC(C)C)c3=O)=NC21 (stereo not given)	10.7%	30.4%	52.9%	27.3%	-7.83% (active)	49.4%	-21.7% (active)	12.4%	16%	-20.8% (active)
c1n[nH]cc1-c1nc2ccc3[nH]ncc3c2c2c1CC1(CC2)COC1	62%	66%	64%	77.7%	73.4%	92.1%	-24.6% (active)	95.9%	60.6%	24.6%
COc1ccc([C@H]2C(C(=O)c3ccc(Cl)cc3)C3(N[C@@H]2c2ccccc2)C(=O)Nc2ccccc23)cc1 (stereo not given in full)	21.2%	24.9%	54.5%	51%	18.3%	23%	29.5%	31%	28.4%	-6.01% (active)
Cn1cc(-c2cc3nc(-c4c[nH]c5ccccc45)cc(N)n3n2)c2ccccc21	-56.9% (active)	5.22% (active)	19.4%	-68.2% (active)	-75.5% (active)	-29.4% (active)	-65.5% (active)	-81.7% (active)	-90.6% (active)	-88.8% (active)
Cn1cc(-c2cc(N)n3nc(-c4c[nH]c5ccc(Cl)cc45)cc3n2)c2cccnc21	-75.7% (active)	-58.4% (active)	-83.6% (active)	-88.9% (active)	-47% (active)	-70.5% (active)	-82.1% (active)	-77.2% (active)	-92.5% (active)	-83.1% (active)
C=CC(=O)Nc1ccc(C(=O)/C=C/c2ccc(N(C)C)cc2)c(O)c1	4.7% (active)	28.6%	41.1%	10.1%	0.849% (active)	45.8%	-67.5% (active)	12.8%	-1.73% (active)	-59.6% (active)
COc1c2c(c(Br)c3c1C(CCc1ccccc1)N(C)CC3)OCO2 (stereo not given)	16.4%	51.7%	38.5%	68.2%	23.5%	22.6%	56.9%	45.9%	47.6%	29.6%
C#CCCCNCCNc1ccnc2cc(Cl)ccc12	72.7%	70.7%	92%	79.1%	83.2%	53.4%	41.1%	84.3%	58.8%	10.7%
Cc1ccc(Cl)cc1NC(=O)Nc1nc2ccc([N+](=O)[O-])cc2s1	-28.6% (active)	-9.03% (active)	-6.17% (active)	-68.1% (active)	-41.5% (active)	-28.6% (active)	-36.8% (active)	-25.8% (active)	-27.9% (active)	-87.9% (active)
Cn1ncc2c(N)nc(Oc3ccccc3-c3ccccc3)nc21	29.6%	45.2%	72.2%	57.9%	14.5%	62.4%	22.2%	55.9%	52.6%	33.9%
CC(=O)Nc1cccc(-n2c(COc3ccc(Br)cc3)nc3ccccc32)c1	94% and 107%	76.2% and 107%	103% and 104%	119% and 114%	105% and 107%	90% and 108%	97.1% and 108%	115% and 108%	115% and 103%	108% and 124%
O=C(CSc1nnc(-c2ccc(-c3nc4ccccc4[nH]3)cc2)o1)Nc1ccc(Br)cc1	1.35% (active)	74.4%	36.8%	3.07% (active)	-55.2% (active)	9.82% (active)	12.8%	0.989% (active)	-40.9% (active)	51.7%
N#CC1=C(c2ccco2)Nc2c(c(-c3ccccc3)nn2-c2ccccc2)C12C(=O)Nc1ccc(Br)cc12 (stereo not given)	70.6%	67.2%	86.9%	10.5%	1.16% (active)	52.4%	31.8%	1.5% (active)	43.4%	86.9%
O=C(CSc1nc2ccccc2c(=O)[nH]1)NNC(=O)c1ccccc1Cl	104%	111%	116%	115%	106%	100%	104%	92.3%	97.1%	124%
COc1ccc(-c2cc(C(=O)Oc3ccc(C=O)cc3OC)nn2-c2ccc(S(C)(=O)=O)cc2)cc1	96%	104%	106%	104%	105%	110%	68.3%	105%	113%	133%
Cc1nc(Nc2ccccn2)sc1C1=NNC(c2ccccc2F)C1 (stereo not given)	67.6%	78.9%	89.1%	70.6%	28%	62.4%	-18.9% (active)	59.2%	57.6%	86%
CCCCCCCCc1ccc(C(=O)Nc2ccc(C)c(OP(=O)(O)O)c2)cc1	101%	102%	111%	104%	110%	42%	82.1%	105%	83.6%	126%
COc1c(F)ccc(C(=O)Nc2ccc3nc(NC(=O)C4CCCN(S(=O)(=O)c5ccc(C(C)(C)C)cc5)C4)sc3c2)c1F (stereo not given)	66.6%	64.1%	80.3%	88.9%	57.3%	6.58% (active)	66.7%	64.1%	56%	80.9%
CCN1CCN(Cc2ccc(C(=O)Nc3cccc(Nc4ccc5c(OC)cccc5n4)c3)cc2C(F)(F)F)CC1	-96.1% (active)	-85.8% (active)	-100% (active)	-63.5% (active)	-69% (active)	-75.1% (active)	-83.3% (active)	-68% (active)	-73% (active)	-67.5% (active)
